Experimental data published in PubChem BioAssay (NCATS).
Records with an inconclusive call do not appear. A call without a number means that no potency is given here. Activity calls are given as the source filed them. Calls follow the shape of the dose curve; as a rule, active = well fitted inhibition curve with a large enough effect; inconclusive = small, poorly fitted or top-dose-only effect; inactive = flat fitted curve, though single readings scatter.

What follows are compounds tested against Phospholipid hydroperoxide glutathione peroxidase GPX4 (Homo sapiens) (UniProt P36969) (assay: Primary qHTS Assay for Inhibitors of Recombinant Selenoprotein Glutathione Peroxidase 4 (GPX4) (AID 1845192; also: nearly all actives have a fitted effect of over 65% in size)). Details: recombinant GPX4, GR-coupled NADPH fluorescence, 15 min; series mostly up to 50 µM.
Summary of the method: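 Steps: GPX4 plus compound, 30 min RT; add GR/GSH/NADPH master mix; start with cumene hydroperoxide; read 340/450 nm fluorescence at 0 and 15 min. Finals were 200 nM GPX4, 1 mM GSH, 0.5 mM CHP, 0.5 mM NADPH, 100 nM GR.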

Sequence of Phospholipid hydroperoxide glutathione peroxidase GPX4 (Homo sapiens) (P36969 whole entry, looked up): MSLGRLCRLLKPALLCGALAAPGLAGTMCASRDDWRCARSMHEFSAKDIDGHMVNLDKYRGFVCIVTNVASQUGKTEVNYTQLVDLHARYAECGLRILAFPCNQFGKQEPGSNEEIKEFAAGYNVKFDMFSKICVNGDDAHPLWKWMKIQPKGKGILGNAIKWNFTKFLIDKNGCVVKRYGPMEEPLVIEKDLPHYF

| SMILES | Potency | outcome |
| --- | --- | --- |
| CCCOc1ccc(CCc2nc3cc(-c4c(C)noc4C)ccc3n2CCN2CCOCC2)cc1 | inactive | – |
| CC(C)(O)C1Cc2c(ccc(C(=O)CCc3ccccc3)c2O)O1 (centres undefined) | inactive | – |
| O=C(N[C@H]1CCN(C(=O)c2cc(C(F)(F)F)cc(C(F)(F)F)c2)[C@H](Cc2ccc(Cl)cc2)C1)c1ccnc2ccccc12 | inactive | – |
| COc1cccc(CN(C(=O)CC(C)(C)C)[C@H]2C[C@H](C(=O)N3CCNCC3)N(Cc3ccc4c(c3)OCO4)C2)c1 | inactive | – |
| CC(C)Oc1ccc(-c2cnc3c(-c4ccnc5ccccc45)cnn3c2)cc1 | inactive | – |
| Fc1ccc(N2CCN(CCC3OCCc4ccccc43)CC2)cc1 (centres undefined) | inactive | – |
| O=C(NCC1(N2CCN(c3ccccc3)CC2)CCOCC1)c1cccnc1Sc1ccccc1 | inactive | – |
| CC(C)OC(=O)N1CCC(Oc2ncnc3c2cnn3-c2ccc(S(C)(=O)=O)cc2F)CC1 | inactive | – |
| O=C(N[C@@H]1CCCc2c1cnn2-c1ccc(F)cc1F)c1ccccn1 | inactive | – |
| CN(C)CCn1cc(-c2ccc(F)cc2)c(-n2cccc2)n1 | inactive | – |
| CC1(C)CC[C@]2(C(=O)O[C@@H]3O[C@H](CO)[C@@H](O)[C@H](O)[C@H]3O)CC[C@]3(C)C(=CCC4[C@@]5(C)CC[C@H](O[C@@H]6O[C@H](C(=O)O)[C@H](O)[C@H](O)[C@H]6O)C(C)(C)C5CC[C@]43C)[C@@H]2C1 (some centres undefined) | inactive | – |
| C=C1C(=O)O[C@H]2C1CCC(C)=C1C(=O)C=C(C)[C@@]12O (some centres undefined) | inactive | – |
| O=C(Nc1ccc(Cl)cc1)C1CCCN(C(=O)c2cccc(-c3ccco3)c2)C1 (centres undefined) | inactive | – |
| CC1=CC2/C=C(\C)CCC(O)C/C=C/C(=O)OC23C(=O)NC(CC(C)C)C3C1C (centres undefined) | inactive | – |
| Cc1[nH]c2ccccc2c1CCNC(=O)c1cccs1 | inactive | – |
| C/C=C(\C)C(=O)OC1C[C@@]2(COC(C)=O)O[C@H]2/C=C\[C@@]2(C)O[C@@H]2[C@H]2OC(=O)C(COC(C)=O)=C12 (some centres undefined) | inactive | – |
| CCC(C)c1ccc(NC(=O)Cn2cnc3c2c(=O)n(C)c(=O)n3C)cc1 (centres undefined) | inactive | – |
| C=C1C(=O)O[C@@H]2/C=C(/C)[C@@H](OC(C)=O)C/C=C(\C)C[C@@H](OC(=O)/C(=C/CO)CO)[C@@H]12 | inactive | – |
| CCN(Cc1ccccc1)C(=O)Cn1c(=O)n(C)c2cnc(-c3ccccc3)nc21 | inactive | – |
| Cc1cc2sc(NC(=O)Cc3ccccc3)nc2cc1Cl | inactive | – |
| O=C(C1CCCCC1)N(CCN1CCN(c2ccccc2O)CC1)c1ccccn1 | inactive | – |
| COc1cc(C#N)ccc1S(=O)(=O)Nc1ccc2c(c1)cc(C)c(=O)n2C | inactive | – |
| COc1cc(N2CCC(O)CC2)ccc1Nc1nc(Nc2ccccc2S(=O)(=O)C(C)C)c2[nH]cnc2n1 | inactive | – |
| Cc1nc(NC(=O)N2CCC[C@H]2C(N)=O)sc1-c1ccnc(C(C)(C)C(F)(F)F)c1 | inactive | – |
| COc1ccc(Oc2c(Cl)cnn(-c3cc(C)cc(C)c3)c2=O)cc1 | inactive | – |
| O=C(c1ccc(OC(F)F)c(C#Cc2ccccn2)c1)N1Cc2cccnc2C1 | inactive | – |
| COC(=O)C1=COC(O[C@@H]2O[C@H](CO[C@@H]3O[C@H](COC(=O)/C=C\c4ccc(O)cc4)[C@@H](O)[C@H](O)[C@H]3O)[C@@H](O)[C@H](O)[C@H]2O)C2C(CO)=CCC12 (some centres undefined) | inactive | – |
| C[C@@H]1O[C@@H](O[C@H]2[C@H](OC(=O)[C@]34CCC(C)(C)C[C@H]3C3=CCC5[C@@]6(C)C[C@H](O)[C@H](O[C@@H]7O[C@H](C(=O)O)[C@@H](O)[C@H](O)[C@H]7O)[C@@](C)(CO)C6[C@H](O)C[C@@]5(C)[C@]3(C)C[C@H]4O)O[C@@H](CO)[C@@H]2O)[C@H](O)[C@H](O)[C@H]1O[C@@H]1OC[C@@H](O)[C@H](O[C@H]2OC[C@](O)(CO)[C@H]2O)[C@H]1O (some centres undefined) | – | inactive [at 9.73 µM] |
| CCC[C@H](N[C@H]1CCc2cc(F)cc(F)c2C1)C(=O)Nc1cn(C(C)(C)CNCC(C)(C)C)cn1 | inactive | – |
